Assay [1] is described as follows: ATG_TAL_CIS: Attagene CIS-FACTORIAL HepG2 Assay for human TAL Basal Promoter (AID 2282966).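 Further: background control endpoint measuring basal TAL promoter reporter mRNA not a specific factor.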 The note with it: HepG2 Attagene cis-factorial TAL promoter reporter; actives raise or lower the signal. The procedure, abridged: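 Readout: reporter mRNA, fluorescence by CE. System: HepG2, transient multi-reporter transfection, endogenous TF activity. Exposure: 24 h. Analysis: bidirectional, DMSO-normalized; background control.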

A short description of assay [2]: ATG_TGFb_CIS: Attagene CIS-FACTORIAL HepG2 Assay for human Transforming Growth Factor (TGF) (AID 2282967). To be noted: HepG2 Attagene CIS TGFb reporter, mRNA transcription; actives raise or lower the signal. The procedure, abridged: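 Liver HepG2 line, cis-factorial reporter panel, 24 h dosing. Quantitation: RT-PCR products labeled with 6-FAM, cut with HpaI, resolved by capillary electrophoresis; DMSO-referenced bidirectional analysis.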

Assay [3] is described as follows: ATG_VDRE_CIS: Attagene CIS-FACTORIAL HepG2 Assay for human Vitamin D Receptor Element (VDRE) (AID 2282968). To be noted: HepG2 VDRE cis-reporter transcription, actives raise or lower the signal. The procedure, abridged:
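Reporter mRNA induction, quantified by capillary electrophoresis of fluorescently labelled RT-PCR products, was read 24 h after dosing HepG2 cells carrying transiently transfected cis-regulated reporter units; gain or loss relative to DMSO.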

The target of assay [4] is X-box-binding protein 1 (Homo sapiens) (UniProt P17861). As to the kind of experiment: ATG_Xbp1_CIS: Attagene CIS-FACTORIAL HepG2 Assay for human X-box Binding Protein 1 (XBP1) (AID 2282972). To be noted: HepG2 XBP1 cis-element reporter, Attagene multiplex; actives raise or lower the signal. The procedure, abridged: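 HepG2, transient MRTU transfection (cis-promoter driven), 24 h compound exposure. Total RNA → oligo(dT) RT → PCR → 6-FAM labeling → HpaI cut → CE. Bidirectional fit vs DMSO.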

Assay [5] in a line: ATG_M_19_TRANS: Attagene TRANS-FACTORIAL HepG2 Assay for M19 Transcription Factor (Internal Marker) (AID 2282974; active means hit-call score of the fitted dose curve at least 0.9, where 1 is the maximum). The note with it: HepG2 Attagene TRANS-FACTORIAL M19 internal marker reporter. The procedure, abridged: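 HepG2 transiently transfected with GAL4-UAS multiplex reporter constructs, exposed 24 h; reporter RNA quantified by RT-PCR, 6-FAM labeling, HpaI digestion and capillary electrophoresis; internal background marker fitted upward versus DMSO.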

Assay [6] concerns the target Oxysterols receptor LXR-alpha (Homo sapiens) (UniProt Q13133). The experiment in a line: ATG_LXRa_TRANS: Attagene TRANS-FACTORIAL HepG2 Assay for human Liver X Receptor alpha (LXRa) (AID 2282980; active means hit-call score of the fitted dose curve at least 0.9, where 1 is the maximum). To be noted: HepG2 Attagene TRANS reporter, LXRa transactivation. The procedure, abridged:
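Transient HepG2 transfectants, 24 h dosing, RT-PCR/CE mRNA reporter quantitation; gain-of-signal vs DMSO.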

Assay [7] concerns the target Hepatocyte nuclear factor 4-alpha (Homo sapiens) (UniProt P41235). The experiment in a line: ATG_HNF4a_TRANS: Attagene TRANS-FACTORIAL HepG2 Assay for human Hepatocyte Nuclear Factor 4 alpha (HNF4a) (AID 2282982; active means hit-call score of the fitted dose curve at least 0.9, where 1 is the maximum). The note with it: HepG2 HNF4a transactivation reporter, mRNA readout. The procedure, abridged:
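Readout is fluorescent reporter-transcript fragments resolved by capillary electrophoresis after RT-PCR from HepG2 cells dosed for 24 h. Cells carried transfected GAL4-UAS reporter constructs measuring exogenous NR-GAL4 chimera activity; DMSO served as baseline.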

The nature of assay [8]: ATG_M_06_TRANS: Attagene TRANS-FACTORIAL HepG2 Assay for M06 Transcription Factor (Internal Marker) (AID 2282983; active means hit-call score of the fitted dose curve at least 0.9, where 1 is the maximum;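 further: reporter transcript level by RT-PCR then capillary electrophoresis fluorescence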). To be noted: HepG2 Attagene TRANS M06 internal marker reporter. The procedure, abridged: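 Measured by capillary electrophoresis of fluorescently labelled RT-PCR products, this endpoint reflects reporter mRNA in HepG2 cells harbouring exogenous NR-GAL4 reporter constructs after 24 h exposure, with DMSO as baseline.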

The nature of assay [9]: ATG_M_32_TRANS: Attagene TRANS-FACTORIAL HepG2 Assay for M32 Transcription Factor (Internal Marker) (AID 2282984; active means hit-call score of the fitted dose curve at least 0.9, where 1 is the maximum;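 further: transcript level of a background control reporter unit measured by RT-PCR and capillary electrophoresis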). The note with it: HepG2 Attagene TRANS M32 internal marker reporter. The procedure, abridged: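 Measures reporter mRNA induction in human HepG2 liver cells after 24 h chemical treatment. Transcripts from transiently transfected GAL4-UAS reporter units are amplified, fluorescently labelled and sized by capillary electrophoresis; gain of signal relative to DMSO.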

In assay [10] the target is Transcriptional activator Myb (Homo sapiens) (UniProt P10242). The experiment in a line: ATG_Myb_CIS: Attagene CIS-FACTORIAL HepG2 Assay for human Myeloblastosis (Myb) Proto-Oncogene Transcription Factor (AID 2282986). The note with it: HepG2 Attagene CIS-FACTORIAL Myb reporter transcription; actives raise or lower the signal. The procedure, abridged: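 Transiently transfected HepG2 cells carrying a multiplexed cis-promoter reporter set report endogenous Myb activity after 24 h compound exposure. Reporter mRNA is read by RT-PCR with capillary electrophoresis of fluorescent products, fitted bidirectionally against DMSO.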

Assay [11] concerns the target Nuclear respiratory factor 1 (Homo sapiens) (UniProt Q16656). The experiment in a line: ATG_NRF1_CIS: Attagene CIS-FACTORIAL HepG2 Assay for human Nuclear Respiratory Factor 1 (NRF1) Orphan Gene (AID 2282987). To be noted: HepG2 NRF1 cis-element reporter, Attagene multiplex; actives raise or lower the signal. The procedure, abridged: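 HepG2 cells transiently transfected with multiple cis-regulated reporter units, exposed 24 h. Reporter mRNAs measured by RT-PCR, fluorescent labelling, HpaI digestion and capillary electrophoresis; bidirectional fitting against DMSO.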

The target in assay [12] is Estrogen-related receptor gamma (Homo sapiens) (UniProt P62508). As to the kind of experiment: ATG_ERRg_TRANS: Attagene TRANS-FACTORIAL HepG2 Assay for human Estrogen-Related Receptor gamma (ERRg) (AID 2282977; active means hit-call score of the fitted dose curve at least 0.9, where 1 is the maximum;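 further: hits increase reporter signal over DMSO so potencies reflect activators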). The note with it: HepG2 Attagene TRANS reporter, ERRg transactivation. The procedure, abridged:
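HepG2 cells transiently transfected with multiplexed GAL4-UAS reporter units driven by chimeric NR-Gal4 proteins; 24 h exposure. Reporter mRNA quantified by RT-PCR, fluorescent labelling, HpaI digestion and capillary electrophoresis; gain of signal vs DMSO.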

The target in assay [13] is Nuclear receptor subfamily 4 group A member 2 (Homo sapiens) (UniProt P43354). As to the kind of experiment: ATG_NURR1_TRANS: Attagene TRANS-FACTORIAL HepG2 Assay for human Nuclear Receptor Related Protein 1 (NURR1) (AID 2282985; active means hit-call score of the fitted dose curve at least 0.9, where 1 is the maximum). The note with it: HepG2 Attagene TRANS reporter, mRNA readout. The procedure, abridged: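 Transient transfection of HepG2, human liver cells, with multiple GAL4-UAS reporter transcription units. Cells dosed 24 h, RNA isolated, reverse-transcribed, PCR-amplified, FAM-labelled, HpaI-digested, sized by capillary electrophoresis. DMSO served as negative control.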

A short description of assay [14]: ATG_NFI_CIS: Attagene CIS-FACTORIAL HepG2 Assay for human Nuclear Factor I (NFI) (AID 2282989). To be noted: HepG2 cis-regulatory reporter, NFI response element transcription; actives raise or lower the signal. The procedure, abridged:
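Transfected HepG2 liver cells, exposed 24 h, supplied total RNA for oligo(dT) reverse transcription and reporter-specific PCR. Labelled, HpaI-cut fragments were sized by capillary electrophoresis; DMSO set the baseline for bidirectional fitting.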

Assay [15] deals with Glucocorticoid receptor (Homo sapiens) (UniProt P04150). The experiment in a line: ATG_GR_TRANS: Attagene TRANS-FACTORIAL HepG2 Assay for human Glucocorticoid Receptor (GR) (AID 2282978; active means hit-call score of the fitted dose curve at least 0.9, where 1 is the maximum;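 further: activators score as hits since higher reporter transcript over DMSO is fitted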). The note with it: HepG2 Attagene TRANS GR reporter, mRNA transcription. The procedure, abridged: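 HepG2 cells transiently transfected with GAL4-UAS reporter units and exogenous GR-Gal4 chimera, dosed 24 h. Reporter mRNA by RT-PCR, FAM labeling, HpaI digest and capillary electrophoresis; gain-of-signal fit versus DMSO.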

Assay [16] addresses Bile acid receptor (Homo sapiens) (UniProt Q96RI1). As to the kind of experiment: ATG_FXR_TRANS: Attagene TRANS-FACTORIAL HepG2 Assay for Farnesoid X Receptor (FXR) (AID 2282979; active means hit-call score of the fitted dose curve at least 0.9, where 1 is the maximum;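 further: hits raise reporter mRNA above DMSO so AC50 marks FXR activation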). The note with it: HepG2 Attagene TRANS FXR-GAL4 reporter transcription. The procedure, abridged:
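Chimeric FXR-GAL4 activity in transiently transfected human HepG2 liver cells is scored as induction of reporter mRNA after 24 h of dosing. Detection uses RT-PCR with fluorescent labelling and capillary electrophoresis, with DMSO serving as baseline.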

Assay [17] deals with Oxysterols receptor LXR-beta (Homo sapiens) (UniProt P55055). The experiment in a line: ATG_LXRb_TRANS: Attagene TRANS-FACTORIAL HepG2 Assay for human Liver X Receptor beta (LXRb) (AID 2282981; active means hit-call score of the fitted dose curve at least 0.9, where 1 is the maximum). To be noted: HepG2 Attagene TRANS GAL4-LXRb reporter, mRNA. The procedure, abridged: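 Transient transfection HepG2 (multiplexed RTUs, GAL4-UAS); NR-Gal4 chimera; 24 h exposure; RNA → RT-PCR → 6-FAM primer extension → HpaI → CE; increase vs DMSO.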

Assay [18] in a line: ATG_GAL4_TRANS: Attagene TRANS-FACTORIAL HepG2 Assay for GAL4 (Internal Marker) (AID 2282976; active means hit-call score of the fitted dose curve at least 0.9, where 1 is the maximum). To be noted: HepG2 Attagene TRANS GAL4 internal marker reporter. The procedure, abridged: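 Fluorescence from capillary electrophoresis of labelled RT-PCR products quantifies reporter mRNA induction after 24 h dosing of HepG2 cells carrying transfected GAL4-UAS reporter transcription units. Vehicle DMSO serves as baseline.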

Results filed as inconclusive are left out. Activity calls are given as the source filed them. How the source made its calls, unless noted: active means hit-call score of the fitted dose curve at least 0.9, where 1 is the maximum; inactive means score below 0.9.

Nuclear receptor subfamily 4 group A member 2 (Homo sapiens), sequence (P43354 whole entry, looked up, the tested form may be a part): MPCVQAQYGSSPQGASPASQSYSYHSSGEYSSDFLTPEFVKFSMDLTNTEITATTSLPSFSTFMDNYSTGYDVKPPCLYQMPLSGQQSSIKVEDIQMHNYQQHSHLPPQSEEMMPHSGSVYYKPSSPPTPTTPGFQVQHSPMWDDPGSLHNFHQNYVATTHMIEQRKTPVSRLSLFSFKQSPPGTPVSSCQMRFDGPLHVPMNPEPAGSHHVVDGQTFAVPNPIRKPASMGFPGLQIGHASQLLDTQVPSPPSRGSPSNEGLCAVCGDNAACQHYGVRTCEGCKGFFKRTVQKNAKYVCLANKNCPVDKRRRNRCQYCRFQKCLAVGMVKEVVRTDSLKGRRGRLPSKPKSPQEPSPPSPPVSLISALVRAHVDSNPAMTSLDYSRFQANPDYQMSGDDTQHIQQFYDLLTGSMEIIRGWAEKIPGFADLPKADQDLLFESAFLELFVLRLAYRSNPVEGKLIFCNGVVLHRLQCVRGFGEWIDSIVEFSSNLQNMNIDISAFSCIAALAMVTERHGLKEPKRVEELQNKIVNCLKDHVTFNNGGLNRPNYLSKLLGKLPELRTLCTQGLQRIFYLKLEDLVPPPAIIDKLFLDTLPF
Nuclear respiratory factor 1 (Homo sapiens), sequence (Q16656 whole entry, looked up): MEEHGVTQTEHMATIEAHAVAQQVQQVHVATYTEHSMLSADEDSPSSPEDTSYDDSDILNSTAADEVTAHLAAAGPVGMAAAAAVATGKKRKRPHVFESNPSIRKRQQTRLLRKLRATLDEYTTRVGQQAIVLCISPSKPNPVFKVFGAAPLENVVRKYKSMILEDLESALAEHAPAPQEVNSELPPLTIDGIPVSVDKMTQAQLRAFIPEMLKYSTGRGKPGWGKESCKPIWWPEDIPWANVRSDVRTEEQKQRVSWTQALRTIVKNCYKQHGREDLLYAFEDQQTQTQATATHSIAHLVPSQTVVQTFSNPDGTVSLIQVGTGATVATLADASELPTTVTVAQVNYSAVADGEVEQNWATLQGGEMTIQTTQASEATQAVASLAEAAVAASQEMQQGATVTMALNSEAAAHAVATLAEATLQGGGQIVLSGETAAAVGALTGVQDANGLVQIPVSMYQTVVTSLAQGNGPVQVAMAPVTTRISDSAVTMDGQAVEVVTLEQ
Oxysterols receptor LXR-alpha (Homo sapiens), sequence (Q13133 whole entry, looked up): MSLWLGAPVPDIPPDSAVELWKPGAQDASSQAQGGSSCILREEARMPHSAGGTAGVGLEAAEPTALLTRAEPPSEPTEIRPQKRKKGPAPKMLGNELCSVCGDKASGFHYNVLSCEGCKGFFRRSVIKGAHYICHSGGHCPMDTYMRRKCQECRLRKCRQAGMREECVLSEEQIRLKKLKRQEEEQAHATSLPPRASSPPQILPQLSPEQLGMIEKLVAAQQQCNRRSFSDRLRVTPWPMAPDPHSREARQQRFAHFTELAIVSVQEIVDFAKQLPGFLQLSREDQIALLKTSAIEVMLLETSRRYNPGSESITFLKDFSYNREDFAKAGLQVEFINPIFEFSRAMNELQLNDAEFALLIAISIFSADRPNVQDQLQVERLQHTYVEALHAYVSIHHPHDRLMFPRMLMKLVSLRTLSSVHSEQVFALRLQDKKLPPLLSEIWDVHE
Transcriptional activator Myb (Homo sapiens), sequence (P10242 whole entry, looked up): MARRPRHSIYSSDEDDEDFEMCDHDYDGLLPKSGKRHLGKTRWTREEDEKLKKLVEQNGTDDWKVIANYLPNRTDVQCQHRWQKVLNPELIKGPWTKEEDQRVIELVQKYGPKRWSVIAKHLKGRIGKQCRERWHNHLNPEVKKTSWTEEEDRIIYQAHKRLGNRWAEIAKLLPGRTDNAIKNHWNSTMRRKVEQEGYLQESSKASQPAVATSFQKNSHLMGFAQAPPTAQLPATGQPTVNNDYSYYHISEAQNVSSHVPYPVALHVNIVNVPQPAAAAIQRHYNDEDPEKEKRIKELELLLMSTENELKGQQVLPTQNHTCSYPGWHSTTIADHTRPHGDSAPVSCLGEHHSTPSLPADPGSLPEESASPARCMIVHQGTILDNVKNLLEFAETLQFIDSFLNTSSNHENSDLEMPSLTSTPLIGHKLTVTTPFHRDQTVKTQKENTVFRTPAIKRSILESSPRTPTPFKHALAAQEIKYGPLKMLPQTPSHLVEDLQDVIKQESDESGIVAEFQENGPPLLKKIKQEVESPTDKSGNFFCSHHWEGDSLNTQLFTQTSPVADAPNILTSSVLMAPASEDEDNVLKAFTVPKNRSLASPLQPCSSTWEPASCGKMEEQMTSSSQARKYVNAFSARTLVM
X-box-binding protein 1 (Homo sapiens), sequence (P17861 whole entry, looked up): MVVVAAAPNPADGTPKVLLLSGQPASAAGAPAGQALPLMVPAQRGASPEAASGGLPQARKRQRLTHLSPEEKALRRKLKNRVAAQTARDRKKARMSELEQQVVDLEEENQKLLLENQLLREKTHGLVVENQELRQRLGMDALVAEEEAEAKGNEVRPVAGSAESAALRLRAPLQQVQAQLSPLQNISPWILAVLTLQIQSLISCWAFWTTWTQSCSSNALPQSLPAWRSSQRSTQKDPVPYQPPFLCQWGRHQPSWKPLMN
Hepatocyte nuclear factor 4-alpha (Homo sapiens), sequence (P41235 whole entry, looked up, the tested form may be a part): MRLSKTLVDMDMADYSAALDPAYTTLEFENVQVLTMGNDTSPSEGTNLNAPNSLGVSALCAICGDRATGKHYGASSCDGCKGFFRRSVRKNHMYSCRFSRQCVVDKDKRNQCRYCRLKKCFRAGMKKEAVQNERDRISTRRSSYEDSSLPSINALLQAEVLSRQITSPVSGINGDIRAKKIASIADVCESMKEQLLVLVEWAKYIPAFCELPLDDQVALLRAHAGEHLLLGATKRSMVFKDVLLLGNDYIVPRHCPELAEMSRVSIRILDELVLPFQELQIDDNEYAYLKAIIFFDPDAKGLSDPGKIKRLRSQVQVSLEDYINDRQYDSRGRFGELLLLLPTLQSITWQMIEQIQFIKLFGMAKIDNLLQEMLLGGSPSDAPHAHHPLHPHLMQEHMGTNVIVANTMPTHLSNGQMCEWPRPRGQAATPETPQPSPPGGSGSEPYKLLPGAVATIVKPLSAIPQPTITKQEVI
Glucocorticoid receptor (Homo sapiens), sequence (P04150 whole entry, looked up, the tested form may be a part): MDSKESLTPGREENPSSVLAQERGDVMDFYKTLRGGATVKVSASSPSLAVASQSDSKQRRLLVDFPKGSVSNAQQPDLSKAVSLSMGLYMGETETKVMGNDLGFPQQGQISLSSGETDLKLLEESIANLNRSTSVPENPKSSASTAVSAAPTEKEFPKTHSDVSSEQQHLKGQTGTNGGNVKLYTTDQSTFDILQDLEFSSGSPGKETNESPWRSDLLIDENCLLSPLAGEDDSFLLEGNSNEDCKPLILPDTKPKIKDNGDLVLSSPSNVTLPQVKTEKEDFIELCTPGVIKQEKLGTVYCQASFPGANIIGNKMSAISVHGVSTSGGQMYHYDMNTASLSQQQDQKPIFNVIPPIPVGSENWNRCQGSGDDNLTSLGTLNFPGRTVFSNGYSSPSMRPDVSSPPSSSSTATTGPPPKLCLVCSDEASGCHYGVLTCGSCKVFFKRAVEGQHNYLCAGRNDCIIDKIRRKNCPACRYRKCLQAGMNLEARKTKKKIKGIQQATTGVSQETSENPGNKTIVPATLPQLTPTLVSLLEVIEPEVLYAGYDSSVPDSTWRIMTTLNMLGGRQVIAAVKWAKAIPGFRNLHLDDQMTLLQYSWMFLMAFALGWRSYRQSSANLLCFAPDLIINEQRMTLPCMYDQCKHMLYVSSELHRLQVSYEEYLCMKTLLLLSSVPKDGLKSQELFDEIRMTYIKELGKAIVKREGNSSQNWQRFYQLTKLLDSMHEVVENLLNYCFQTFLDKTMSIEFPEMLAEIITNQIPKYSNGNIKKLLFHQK
Bile acid receptor (Homo sapiens), sequence (Q96RI1 whole entry, looked up, the tested form may be a part): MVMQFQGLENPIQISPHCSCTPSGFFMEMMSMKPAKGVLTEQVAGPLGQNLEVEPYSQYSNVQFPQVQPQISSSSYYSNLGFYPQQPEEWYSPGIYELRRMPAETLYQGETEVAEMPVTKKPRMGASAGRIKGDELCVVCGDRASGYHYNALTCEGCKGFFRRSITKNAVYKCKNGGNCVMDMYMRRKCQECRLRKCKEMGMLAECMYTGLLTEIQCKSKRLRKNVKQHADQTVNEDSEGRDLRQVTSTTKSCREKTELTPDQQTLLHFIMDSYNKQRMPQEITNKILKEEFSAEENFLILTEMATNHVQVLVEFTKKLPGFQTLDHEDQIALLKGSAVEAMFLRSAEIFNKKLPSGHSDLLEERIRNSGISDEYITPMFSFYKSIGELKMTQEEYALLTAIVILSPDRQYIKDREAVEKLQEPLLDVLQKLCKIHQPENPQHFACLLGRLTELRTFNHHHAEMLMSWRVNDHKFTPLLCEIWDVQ
Oxysterols receptor LXR-beta (Homo sapiens), sequence (P55055 whole entry, looked up, the tested form may be a part): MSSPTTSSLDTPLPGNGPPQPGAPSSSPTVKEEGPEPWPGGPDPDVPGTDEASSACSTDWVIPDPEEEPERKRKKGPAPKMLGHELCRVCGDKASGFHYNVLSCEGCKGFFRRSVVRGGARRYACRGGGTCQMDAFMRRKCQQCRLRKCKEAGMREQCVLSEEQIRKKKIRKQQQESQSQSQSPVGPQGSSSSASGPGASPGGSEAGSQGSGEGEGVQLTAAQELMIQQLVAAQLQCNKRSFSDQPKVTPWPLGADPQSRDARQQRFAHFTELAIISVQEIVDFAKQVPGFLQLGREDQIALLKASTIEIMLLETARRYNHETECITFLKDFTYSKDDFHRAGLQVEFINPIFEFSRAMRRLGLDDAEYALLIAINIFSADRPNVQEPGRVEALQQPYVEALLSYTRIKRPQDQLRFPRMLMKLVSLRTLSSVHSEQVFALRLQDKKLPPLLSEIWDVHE

`CCOc1ccc(N=Nc2ccc(C=Cc3ccc(N=Nc4ccc(OCC)cc4)cc3S(=O)(=O)O)c(S(=O)(=O)O)c2)cc1`: the call in assay [1], in assay [2], in assay [3], in assay [4], in [5] and in assay [6] was inactive. In addition, the compound was classed as inactive in assay [7], in assay [8], in [9], in assay [10] and in assay [11].
On to `COC(=O)c1ccc(C)cc1C1=NC(C)(C(C)C)C(=O)N1` (configuration not stated) (tested in a mixture with another compound), for which the compound was classed as inactive in assay [1], in [2], in assay [4], in assay [5], in assay [12] and in assay [6]. Besides, the call in assay [13], in [10], in assay [11] and in assay [14] was inactive. The AC50 in assay [3] was 26.8 µM (active).
`CC(=O)O[C@@H]1C[C@@H]2CC[C@@]1(C)C2(C)C`: the result in assay [1], in [2], in [3], in [4], in assay [5] and in assay [15] was inactive. The result in assay [16], in [6], in [7], in [9], in [10] and in assay [11] was inactive. Also, in [14], the call was inactive.
As to `CCOC(=O)CN`, the result in assay [1], in assay [2], in assay [3], in assay [4], in [15] and in assay [16] was inactive. Also, the outcome in assay [6], in [7], in assay [8], in [10] and in assay [11] was inactive.
As to `C=C[Si]1(C)O[Si](C)(C=C)O[Si](C)(C=C)O[Si](C)(C=C)O1` (configuration not stated), the call in assay [1], in assay [2], in assay [3], in assay [4], in assay [5] and in assay [10] was inactive. The outcome in assay [11] and in assay [14] was inactive.
For `CSc1c(Cl)c(Cl)c(Cl)c(Cl)c1Cl`, the compound was classed as inactive in assay [1], in assay [2], in assay [3], in assay [15], in assay [16] and in assay [6]. In addition, the result in [17], in assay [8] and in assay [9] was inactive. The AC50 in assay [4] is 136 µM (active); in assay [13], 26.9 µM (active); in assay [11], 169 µM (active); in assay [14], 154 µM (active).
Take `ClC(c1ccccc1)(c1ccccc1)c1ccccc1`: the outcome in assay [1], in assay [2], in [4], in [18], in [15] and in assay [16] was inactive. For the same compound, the compound was called inactive in [8], in [13], in assay [10], in [11] and in assay [14]. In addition, in assay [3], the half-maximal activity concentration (AC50) was 5.98 µM (active).
As for `[O-]n1ccccc1=S.[O-]n1ccccc1=S.[Zn+2]`, the call in [1], in [2], in assay [3], in [4], in [18] and in assay [6] was inactive. The compound was classed as inactive in [7], in assay [8], in assay [9], in assay [10], in [11] and in assay [14].
With `Cc1c(Cl)cccc1[N+](=O)[O-]`, the compound was called inactive in assay [1], in [2], in assay [3], in assay [4], in assay [5] and in assay [7]. Also, the compound was called inactive in [10], in assay [11] and in assay [14].
With `Brc1ccc(Br)c(Br)c1`, the call in assay [1], in assay [2], in assay [3], in assay [4], in assay [5] and in assay [9] was inactive. Also, the compound was called inactive in assay [10], in [11] and in assay [14].
As for `CCC1(c2ccccc2)C(=O)NCNC1=O`, the compound was called inactive in assay [1], in assay [2], in assay [3], in [4], in [15] and in [16]. Moreover, the compound was classed as inactive in [17], in assay [7], in [8], in assay [9], in assay [10] and in assay [11]. Moreover, the result in assay [14] was inactive.

For the origin of these results see PubChem BioAssay (EPA / NIEHS).
